In PubChem BioAssay (NCATS):
Inconclusive results are not listed. A number with no mark means an inactive call. Calls of active or inactive are those of the source. Calls come from the whole dose curve; as a rule, active = well fitted cell-killing curve with a large enough effect; inconclusive = small, poorly fitted or top-dose-only effect; inactive = flat fitted curve, though single readings scatter.

assay: Identifying Small Molecule Inhibitors of Pancreatic Cancer Stem Cells (A278, Adherent) (AID 1259361); details: series mostly up to 46.1 µM; viability (% of control): at the top concentration;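 note: viability read after 48 h compound exposure; nearly all actives have a fitted effect of over 35% in size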;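 for viability (% of control): 100% = DMSO-treated cells and 0% = cell-free media-only wells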
From the text: Progenitor-like cancer cells, often referred to as cancer stem cells (CSC), are believed to be the drivers of therapeutic resistance and rapid recurrence. CSCs are postulated to reside in specific niches characterized by low oxygen tension, limited nutrient supply, and high redox load. Selectively targeting CSC, alone or in combination with cytotoxic agents, as a means to produce durable remissions is an appealing concept. Modeling these cells in in vitro setting is an important step in finding new therapies and/or targets. Multiple reports highlight that forcing cells in culture into 3-dimensionaly architectures (spheroids) re-establishes key progenitor-like transcriptional signatures. Pancreatic cancer is among the diseases with the most dismal outlook which is driven, largely, by recurance following front-line therapies. […] In hopes of deriving new insight into the targeting of these pancreatic CSCs we examined three established pancreatic cancer cell lines in cytotoxicity assays versus a collection of approved and investigational drugs. Importantly, we screened these lines as traditional monolayer (2D) and spheroid (3D) formats to gain an appreciation of agents with differential activity.
Multicellular tumor spheroids from Panc1, MiaPaCa-2, and the primary low-passage tissue culture line SB.06 were seeded in stem cell media (SCM) in nonadherent 6-well plates coated with hydrogel (Corning Life Sciences, Chelmsford, Mass) and pancreatic spheres generated for 14 days before screening. Cells were seeded into 1536-well solid-bottom white tissue culture treated Greiner Bio One Plates (789173-F) using a MultiDrop Combi (Thermofisher Scientific) dispenser and a small sterile cassette. One column was media alone to be used as a :"no cells" control. The plates were then covered with sterilized stainless steel gasketed lids from Kalypsys. After allowing cells to attach for 4 hours, 23 nL of test compound or control (negative control DMSO and positive control 9.2 uM Bortezomib-final) were added from a 1536-well polypropylene compound source plate to each well using a 1536 head pin tool from Kalypsys. Cells were then incubated for 48 hours at 37C, 95% relative humidity and 5% CO2. After 48 hours, plates were removed from the incubator and 3 uL of CellTiter-Glo (Promega) was added using an Aurora Flying Reagent Dispenser Bioraptor. Plates were incubated at room temperature for 10 minutes prior to reading the luminescence on the Viewlux (PerkinElmer). The relative luciferase units are used to calculate the percent activity using the activity of DMSO in the cells and no cells columns for normalization of no inhibition and full inhibition respectively.

| SMILES | IC50 (viability decrease) | viability (% of control) |
| --- | --- | --- |
| O=C(c1ccc(Nc2nccc(-c3cc4ccccc4s3)n2)cc1)N1CCC(N2CCCC2)CC1 | 18.7 µM (active) | – |
| Cc1nc2cnc3ccc(C#Cc4cccnc4)cc3c2n1-c1ccc(C(C)(C)C#N)cc1 | 0.187 µM (active) | – |
| Cc1ccc(C(=O)Nc2cccc(C(F)(F)F)c2)cc1-c1ccc2nc(NCCN3CCOCC3)ncc2c1 | 2.64 µM (active) | – |
| Nc1nc(Nc2ccc(S(N)(=O)=O)cc2)nn1C(=O)c1c(F)cccc1F | 2.64 µM (active) | – |
| CC(C)(C)c1cc(NC(=O)Nc2ccc(-c3cn4c(n3)sc3cc(OCCN5CCOCC5)ccc34)cc2)no1 | 10.5 µM (active) | – |
| CN(C)CCCN=c1c2ccccc2n(C)c2[nH]c(=O)n(C)c(=O)c12 | 11.8 µM (active) | – |
| CC1=C(CO)C(=O)O[C@@H]([C@@H](C)[C@H]2CC[C@H]3[C@@H]4C[C@H]5O[C@]56[C@@H](O)C=CC(=O)[C@]6(C)[C@@H]4CC[C@]23C)C1 | 0.662 µM (active) | – |
| CCCCN1CCC(CNC(=O)c2c3n(c4ccccc24)CCCO3)CC1 | – | 112 |
| Nc1nccc(Oc2ccc(NC(=O)c3c[nH]cc(-c4ccc(F)cc4)c3=O)cc2F)c1Cl | 23.5 µM (active) | – |
| Cc1[nH]nc2ccc(-c3cncc(OC[C@@H](N)Cc4ccccc4)c3)cc12 | 0.935 µM (active) | – |
| CN(c1ncccc1CNc1nc(Nc2ccc3c(c2)CC(=O)N3)ncc1C(F)(F)F)S(C)(=O)=O | 2.96 µM (active) | – |
| CN1CCN(c2cc(C(=O)Nc3ccc4c(c3)-c3c(c(C(N)=O)nn3-c3ccc(F)cc3)CC4)c(Cl)cn2)CC1 | 23.5 µM (active) | – |
| CC[C@@H]1C(=O)N(C)c2cnc(Nc3ccc(C(=O)NC4CCN(C)CC4)cc3OC)nc2N1C1CCCC1 | 0.0132 µM (active) | – |
| Cc1[nH]c2ccccc2c1CCNCc1ccc(C=CC(=O)NO)cc1 | 0.118 µM (active) | – |
| O=C(C=Cc1cccc(S(=O)(=O)Nc2ccccc2)c1)NO | 4.69 µM (active) | – |
| C[C@@H](Oc1cc(-n2cnc3ccc(CN4CCN(C)CC4)cc32)sc1C(N)=O)c1ccccc1C(F)(F)F | 0.0187 µM (active) | – |
| COc1cc2c(Oc3ccc4[nH]c(C)cc4c3F)ncnc2cc1OCCCN1CCCC1 | 16.6 µM (active) | – |
| Cc1cc(Nc2cc(N3CCN(C)CC3)nc(C=Cc3ccccc3)n2)n[nH]1 | 2.35 µM (active) | – |
| Cn1cncc1[C@@](N)(c1ccc(Cl)cc1)c1ccc2c(c1)c(-c1cccc(Cl)c1)cc(=O)n2C | 23.5 µM (active) | – |
| Cn1c2cc(S(C)=O)sc2c2cnn(Cc3cccc(N)c3)c(=O)c21 (stereo not given) | – | 114 |

| SMILES | IC50 (viability decrease) | viability (% of control) |
| --- | --- | --- |
| CC(C)[C@H](C(=O)Nc1ccc(C(=O)NO)cc1)c1ccccc1 | 0.833 µM (active) | – |
| COc1cc2c(Oc3ccc(NC(=O)C4(C(=O)Nc5ccc(F)cc5)CC4)cc3F)ccnc2cc1OCCCN1CCOCC1 | 4.69 µM (active) | – |
| CC(=O)OCCN1C(=O)c2c(C)nc3ccc(S(=O)(=O)N4CCOCC4)cc3c2C1=O | – | 89.9 |
| CC(C)(C)OC(=O)Nc1ccc(-c2cc(C(=O)NCCCCCCC(=O)NO)no2)cc1 | 2.35 µM (active) | – |
| COC(=O)c1ccc2c(C(=Nc3ccc(N(C)C(=O)CN4CCN(C)CC4)cc3)c3ccccc3)c(O)[nH]c2c1 | 4.69 µM (active) | – |
| CN1CCN(c2ccc3nc(-c4c(N)c5c(F)cccc5[nH]c4=O)[nH]c3c2)CC1 | 3.32 µM (active) | – |
| CCN1CCN(CC(=O)Nc2ccc(-c3cccc4c(=O)cc(N5CCOCC5)oc34)c3sc4ccccc4c23)CC1 | 4.18 µM (active) | – |
| NC(=O)Nc1cc(-c2cccc(F)c2)sc1C(=O)N[C@H]1CCCNC1 | 1.05 µM (active) | – |
| c1cc(-c2cnn3cc(-c4ccc(OCCN5CCCCC5)cc4)cnc23)ccn1 | 26.4 µM (active) | – |
| COc1cc2c(Oc3ccc(-c4cnc(Nc5ccc(F)cc5)n(C)c4=O)cc3F)ccnc2cc1OCCCN1CCOCC1 | 3.72 µM (active) | – |
| COc1ccc(OC)c(-c2nnc3ccc(-c4ccc(OC)c(O[C@@H]5CCOC5)c4)nn23)c1 | 5.9 µM (active) | – |
| Nc1ccccc1NC(=O)c1ccc(CNC(=O)OCc2cccnc2)cc1 | – | 110 |
| O=c1[nH]nc(Sc2ncc([N+](=O)[O-])s2)n1-c1ccc2c(c1)OCCO2 | 26.4 µM (active) | – |
| C=CC(=O)Nc1cc2c(Nc3ccc(F)c(Cl)c3)ncnc2cc1OCCCN1CCOCC1 | 16.6 µM (active) | – |
| CCC(=C(c1ccccc1)c1ccc(OCCN(C)C)cc1)c1ccccc1 | 23.5 µM (active) | – |
| COc1ccc(CC2SC(=O)NC2=O)cc1C(=O)NCc1ccc(C(F)(F)F)cc1 (stereo not given) | – | 90.3 |
| COC(=O)[C@]12CCC(C)(C)C[C@@H]1[C@@H]1C(=O)C=C3[C@@]4(C)C=C(C#N)C(=O)C(C)(C)[C@@H]4CC[C@@]3(C)[C@]1(C)CC2 | 1.05 µM (active) | – |
| CC(C)C[C@H](NC(=O)CNC(=O)c1cc(Cl)ccc1Cl)B(O)O | 0.0166 µM (active) | – |
| Cc1ccc(S(=O)(=O)Nc2cc(Cl)ccc2C(=O)Nc2nc(-c3ccccc3)cs2)cc1 | 3.72 µM (active) | – |
| CC(=O)OCC(=O)[C@@]1(O)[C@H](C)C[C@H]2[C@@H]3C=C(C)C4=Cc5c(cnn5-c5ccccc5)C[C@]4(C)[C@@H]3[C@@H](O)C[C@@]21C | 13.2 µM (active) | – |
